# Screens: PubChem BioAssay, National Center for Advancing Translational Sciences (NCATS)
# Compounds with a hit are over-represented: about 11% of the library has one in this group of screens.
# BAZ2B block: qHTS Assay for Inhibitors of BAZ2B; Bromodomain adjacent to zinc finger domain protein 2B (Homo sapiens), Q9UIF8; AlphaScreen BAZ2B-H3K14Ac peptide displacement; Potency, µM (highest dose often 114 µM), hits mostly inhibitors; actives 4.4% (n = 360,000); AID 504333, 2011; also: nearly all actives have a fitted effect of over 60% in size
#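 AlphaScreen displacement: compounds (up to 110uM) incubated 30 min at room temperature with a preformed 50 nM BAZ2B/50 nM biotinylated H3K14Ac peptide complex in PBS pH 7.4 with Tween-20. Donor and acceptor beads at 10 ug/mL final added, 20 min light-protected before reading.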
# L3MBTL1 block: qHTS Assay for the Inhibitors of L3MBTL1; actives 0.66% (n = 230,000); AlphaScreen L3MBTL1–H3K9me1 peptide binding; Potency, µM (series often up to 57.1 µM), usual class: inhibitors; also: nearly all actives have a fitted effect of over 60% in size
#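 L3MBTL1 50 nM + b-AHA-H3(1-15)K9me1 75 nM, 30 min RT; compound added, 30 min RT; streptavidin donor/Ni-chelate acceptor beads 10 ug/mL each final, 30 min RT dark; AlphaScreen read.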
# HP1b chromo inh: HTS for Inhibitors of HP1-beta Chromodomain Interactions with Methylated Histone Tails. AlphaScreen HP1-beta / biotin-H3K9me3 peptide binding. Potency, µM (series often up to 114 µM), actives largely listed as inhibitors. actives 0.56% (n = 390,000); also: nearly all actives have a fitted effect of over 70% in size
# Target sequence (P83916 whole entry, looked up): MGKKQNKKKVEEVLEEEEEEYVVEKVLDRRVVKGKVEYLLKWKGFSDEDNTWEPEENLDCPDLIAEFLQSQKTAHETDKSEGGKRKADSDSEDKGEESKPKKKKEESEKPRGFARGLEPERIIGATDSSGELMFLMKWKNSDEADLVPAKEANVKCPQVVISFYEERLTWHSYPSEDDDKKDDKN
#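 Compound inhibition of the preformed complex between 50 nM HP1-beta and 50 nM biotinylated H3K9me3 peptide was read by AlphaScreen. Buffer was PBS pH 7.4 with 0.01% Tween-20. Incubations ran 30 min at room temperature, with 10 ug/mL donor/acceptor beads.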
# JMJD2A Tudor inh: qHTS Assay for Inhibitors of JMJD2A-Tudor Domain; Lysine-specific demethylase 4A (Homo sapiens), O75164; AlphaScreen JMJD2A-Tudor / H3K4me3 peptide binding; actives 4.4% (n = 390,000); Potency, µM (top dose mostly 114 µM), most hits filed as inhibitors; also: nearly all actives have a fitted effect of over 50% in size
# G9a inh: qHTS Assay for Inhibitors of Histone Lysine Methyltransferase G9a. Histone-lysine N-methyltransferase EHMT2 (Homo sapiens), Q96KQ7. G9a H3K9 monomethylation, AlphaScreen, 2 h. Potency, µM (highest dose often 102 µM), actives largely listed as inhibitors. actives 8.8% (n = 350,000); also: nearly all actives have a fitted effect of over 75% in size
# Target sequence (Q96KQ7 913-1193 limits assumed): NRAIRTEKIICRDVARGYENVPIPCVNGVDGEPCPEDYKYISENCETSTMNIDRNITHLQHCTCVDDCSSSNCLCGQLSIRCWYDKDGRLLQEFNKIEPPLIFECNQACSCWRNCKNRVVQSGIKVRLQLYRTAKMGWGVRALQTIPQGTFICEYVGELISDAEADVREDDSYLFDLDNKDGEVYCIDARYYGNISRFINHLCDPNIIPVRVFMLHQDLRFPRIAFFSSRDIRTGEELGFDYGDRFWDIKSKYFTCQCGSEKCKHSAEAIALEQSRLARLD
#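 AlphaScreen detection with an anti-monomethyl H3K9 antibody quantified product after a 2 h room-temperature reaction containing 500 nM biotinylated H3K9 peptide, 20 µM SAM and 20 nM enzyme, which had been preincubated 15 min with compound.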
# Numbers stand for hits; n = inactive; u = inconclusive; x = no result shown; [ ] = remark or other dose. Calls follow the shape of the dose curve; as a rule, active = well fitted inhibition curve with a large enough effect; inconclusive = small, poorly fitted or top-dose-only effect; inactive = no such curve, though single readings can be large or run the other way.
SMILES,BAZ2B block,L3MBTL1 block,HP1b chromo inh,JMJD2A Tudor inh,G9a inh
COc1ccc(C2C3=C(N=C4SCC(=O)N42)c2ccccc2CC3)cc1 (centres undefined),n,n,n,n,50.1µM
Cc1ccc(S(=O)(=O)NC(=O)c2ccc(-c3ccc(-c4ccccc4)cc3)o2)c(C)c1,u,n,x,x,40µM
Cc1ccc(CSC2=Nc3ccccc3C3=NC(CCC(=O)N4CCN(c5ccccc5)CC4)C(=O)N23)cc1 (centres undefined),n,x,n,n,18µM
CSc1ccc(C(=O)C2CCCN(Cc3cccn3-c3cccnc3)C2)cc1 (centres undefined),u,n,u,45µM,u
O=C1ON=C(c2ccccc2)/C1=C/c1ccccc1,n,n,n,n,45µM
O=C(CCN1C(=O)/C(=C/C=C/c2ccccc2)SC1=S)Nc1nccs1,n,n,n,n,n
CC(C)(C)c1ccc(-c2csc(NNC3=NCCCCC3)n2)cc1,u,x,u,u,13µM
Cc1ccc(NC(=O)CSc2nc3ccccc3n2CC(=O)N2CCC(C)CC2)cc1C,n,x,n,n,n
COc1ccc(OCC(=O)NC(=S)Nc2ccc(S(=O)(=O)Nc3cc(OC)nc(OC)n3)cc2)cc1,n,n,n,n,n
COc1ccc(OC)c(CNc2ncnc3onc(-c4ccc(Cl)cc4)c23)c1,n,x,n,n,n
CCCN1CNc2c(c(=O)[nH]c(=S)n2CCc2ccccc2Cl)C1,x,x,n,n,x
COc1ccc(Oc2c(O)c3ccccc3n(C)c2=O)cc1,n,n,n,n,44.7µM
COc1ccc(N2C(=O)CC(NC3CCCCNC3=O)C2=O)cc1 (centres undefined),n,n,n,n,11µM
CC1=CC(C)=Nc2ccc(C)cc2N1,n,x,n,n,44.7µM
Cc1oc2ncn(CC(C)C)c(=O)c2c1C(=O)NCCCN1CCC(C)CC1,n,x,n,n,n
CCOC(=O)c1ccc(NC(=O)CSc2nccn2-c2ccc(OCC)cc2)cc1,u,x,n,n,u
O=C(CN(C1CCCCC1)C1CCCCC1)N1CCc2ccccc2C1,44.7µM,x,n,6.31µM,10µM
Cc1csc2nc(CNC(=O)CCC(=O)O)cn12,n,n,n,n,50µM
O=C(Nc1ccccc1C(=O)OCc1cc(=O)n2c3c(sc2n1)CCCC3)c1cccc(Cl)c1,n,x,n,n,n
COc1ccc(C2CC(=O)C(CS(=O)(=O)c3ccccc3)C(=O)C2)cc1 (centres undefined),n,x,n,n[11.4 µM],n
Nn1c(SCCOc2ccccc2)nnc1-c1cccnc1,n,n,n,n,50µM
CC1=C(C(=O)OCc2ccccc2)C(c2ccc(-c3ccccc3)cc2)NC(=O)N1CCCCCC(=O)O (centres undefined),50µM,n,n,u,35µM
COc1ccc(Nc2nc(N3CCCC3)c3ccccc3n2)cc1,u,x,u,45µM,n[12.7 µM]
CCN(CC)CCCOC(=O)c1ccc(OC)cc1O,n,n,n,n,x
CCOc1ccccc1NC(=O)c1nnn(CC(=O)Nc2ccccc2CC)c1N,x,x,n,n,n
SMILES,BAZ2B block,L3MBTL1 block,HP1b chromo inh,JMJD2A Tudor inh,G9a inh
Nn1c(SCC(=O)NCCC2=CCCCC2)nnc1-c1cccnc1,n,n,n,n,45µM
O=C(NC(=S)N1CCCCC1CO)c1cc(Br)ccc1Cl (centres undefined),n,n,n,7.9µM,u
C=CCn1c(C(CCCC)CC(C)O)n[nH]c1=S (centres undefined),n,n,n,u,u
COC(=O)C(C(=O)OC)C(c1ccccc1)C(C(=O)c1ccccc1)[N+](=O)[O-] (centres undefined),n,n,n,n,50µM
O=C(Nc1cccc([N+](=O)[O-])c1)c1ccncc1,n,n,n,n,n
CC1CCc2nc3ccc(S(=O)(=O)N4CCC(C(=O)NC(C)c5ccccc5)CC4)cc3c(C(=O)O)c2C1 (centres undefined),u,x,n,n,50.1µM
COc1ccc(CNCc2ccc3ccccc3c2)c(OC)c1,u,n,u,35µM,11µM
COc1ccccc1OS(=O)(=O)c1ccc(NC(C)=O)cc1,n,n,n,n,n
CCN1CCN(c2ncc3c(n2)CCN(Cc2ccc(OC)c(OC)c2)C3)CC1,n,x,n,n,n[12.7 µM]
Oc1ccc2ccccc2c1/C=N/Nc1ccccc1,n,u,n,50.1µM,7.08µM
CN(C)S(=O)(=O)c1ccc(-c2csc(N/N=C/c3ccc(O)cc3)n2)cc1,u,n,n,u,22.4µM
CCOC(=O)c1[nH]c2ccccc2c1NC(=O)CN(C)C,n,n,n,n,u
Cc1cc2oc(=O)cc(C)c2c2occ(-c3ccc(Cl)cc3)c12,n,x,n,n,n
CCCCOC(=O)Nc1ccc(S(=O)(=O)Nc2cc(C)nc(C)n2)cc1,n,n,n,n,n
CCOc1ccccc1N1CC(C(=O)NCCc2ccc(S(N)(=O)=O)cc2)CC1=O (centres undefined),n,x,n,n,n
COc1ccc(CCC(C(O)C(F)(F)F)S(=O)c2ccccc2)cc1 (centres undefined),n,n,n,40µM,u
CCOc1cc(/C=N/Nc2ccccc2Cl)ccc1OCC(=O)O,u,u,u,n,10µM
COc1ccc(/C=C/C(=O)NCc2ccccn2)cc1,n,n,n,n,n
Nc1n[nH]c(N)c1N=Nc1ccc(F)cc1,u,u,n,u,n
Cc1ccc(/C=N/Nc2nc(C)cc(C)n2)cc1,n,n,n,n,u
Cc1ccn2c(Nc3ccccc3C)c(-c3ccc(N4CCOCC4)cc3)nc2c1,u,x,n,45µM,10µM
COc1ccc(CC(=O)NCCc2csc(-c3cccc(C)c3)n2)cc1,n,x,n,n,n
CCC1CN(C(=O)N2CCC(C(=O)NCc3ccc(C)o3)CC2)c2cc(C)ccc2O1 (centres undefined),n,x,n,n,44.7µM
Cc1c(N/C=C(\Cl)C(=O)C(F)(F)F)c(=O)n(-c2ccccc2)n1C,u,x,n,n,25µM
O=C(CCN1C(=O)/C(=C\C=C\c2ccccc2)SC1=S)Nc1ccccc1C(=O)O,n,x,u,45µM,n
O=C(CN1CCCN(Cc2ccccc2Cl)S1(=O)=O)Nc1ccc2c(c1)OCCO2,n,x,n,n,n
O=[N+]([O-])c1ccc(C(=S)N2CCCC2)cc1,u,n,n,n,n
Cc1ccc(Nc2c3c(nc4nncn24)CCC3)c(C)c1,n,x,n,n,n
COc1ccccc1NC(=O)c1sc(-c2ccc(Cl)cc2)cc1N,n,x,n,n,n
Cc1nc(C)c(C(=O)NNS(=O)(=O)c2ccc3ccccc3c2)s1,n,n,n,25.1µM,u
